# Assay results from PubChem BioAssay (Tox21).
# Values without a mark were called inactive. The source made the active and inactive calls. Calls come from the whole dose curve; as a rule, active = well fitted curve in the direction sought with a large enough effect in the repeat runs; inconclusive = weak or mixed curves; inactive = flat fitted curve, though single readings scatter.
# Assay: qHTS assay to test for compound auto fluorescence at 460 nm (blue) in HepG2 cell free culture (AID 720685)
# Conditions: Cell-free culture medium, blue autofluorescence 405/460 nm; series mostly up to 91.3 µM; fluorescence, % of fluorescent control: at the top concentration
# From the text: U.S. Tox21 Program National Center for Advancing Translational Sciences [NCATS] NIH Chemical Genomics Center [NCGC] U.S. Environmental Protection Agency [EPA] National Institutes of Environmental Health Sciences [NIEHS] National Toxicology Program [NTP] U.S. Food and Drug Administration [FDA] Tox21 Assay Overview: Compound auto fluorescence often interferes with screening of the compound library against various biological targets and signaling pathways. Some of these compounds may have fluorophoric properties. Such properties may interfere with the assay outputs resulting in false positives and/or negatives. To decrease such complications and ensure the compound activities are relevant in terms of biological response, the Tox21 10K compound library was screened for auto fluorescence. From the fluorophores used as reporter signals in our screening assays, the auto fluorescence equivalencies of compounds against three fluorophores have been evaluated: Triamterene, Fluorescein and Rose Bengal sodium for blue, green and red fluorescence, respectively. The fluorescence intensities were measured using Excitation/Emission wavelengths at 405/460nm, 485/535nm and 540/590nm for blue, green and red labels, respectively. This assay includes the blue fluorescence data.
# Tox21 Assay Protocol Summary: 5 uL of culture medium (MEM containing 10% FBS) per well was dispensed into black wall/clear bottom 1536-well plates using a Multidrop Combi Dispenser (ThermoFisher Scientific, Waltham, MA). After 23 nL compound or DMSO vehicle was transferred into assay plate by a pintool work station (Kalypsys, San Diego, CA), fluorescence intensities in the assay plates were measured by an Envision (PerkinElmer, Shelton, CT) plate reader using three labels for measuring blue, green and red fluorescence at […] 460, 535 and 590nm respectively.
# % is set by controls: 0 for no effect and ±100 for the full control effect.
SMILES,"fluorescence, % of fluorescent control",outcome
CCOC(=O)CCc1ccccc1,-0.0675%,–
CCN(CCC#N)c1ccccc1,-0.0541%,–
CCC(O)C(C)(C)C (stereo not given),0.0273% [at 95.7 µM],–
c1ccc(CNc2ncnc3nc[nH]c23)cc1,0.0491%,–
CCCCCCCC/C=C\CCCCCCCC(=O)OC[C@@H](O)[C@H]1OC[C@H](O)[C@H]1O,–,inactive
O=C(O)c1c(Cl)ccc(Cl)c1Cl,-0.0005%,–
Cc1ncc([N+](=O)[O-])n1CC(O)CCl (stereo not given),-0.0905% [at 18.6 µM],–
CCCCCCCCCCC,0.0512%,–
F[Si-2](F)(F)(F)(F)F,–,inactive
CC(C)(CO)[C@@H](O)C(=O)NCCCO,-0.0507% [at 46 µM],–
CCCCOC(=O)C(=O)OCCCC,-0.0062%,–
COc1cc(C=O)ccc1OC(=O)C(C)C,0.114%,–
COc1cc2c(Nc3ccc(Br)cc3F)ncnc2cc1OCC1CCN(C)CC1,0.25% [at 46 µM],–
CCCCCCCCCCCCCC(=O)OC,-0.0881%,–
COCC(=O)Nc1c(I)c(C(=O)NCC(O)CO)c(I)c(C(=O)N(C)CC(O)CO)c1I (stereo not given),-0.109% [at 18.6 µM],–
O=C(Nc1cccc(C2=NCCN2)c1)Nc1cccc(C2=NCCN2)c1,-0.0651% [at 46 µM],–
Cc1ccc2c(c1)c1c3n2CCNC3CCC1 (stereo not given),0.0556% [at 46 µM],–
CC(=O)c1ccc(OCC(=O)N2CCCCC2)cc1,-0.0038% [at 46 µM],–
Cc1ccccc1N1CCN(CCc2nnc3n2CCCC3)CC1,-0.087% [at 46 µM],–
CC(C)COC(=O)CC(C(=O)OCC(C)C)S(=O)(=O)O (stereo not given),-0.037%,–

SMILES,"fluorescence, % of fluorescent control",outcome
CO/N=C(/C(=O)N[C@@H]1C(=O)N2C(C(=O)O)=C(Cn3nnc(C)n3)CS[C@H]12)c1csc(N)n1,-0.131% [at 46 µM],–
Cc1ccccc1OCC1CO1 (stereo not given),0.009%,–
NS(=O)(=O)c1cc2c(cc1Cl)NC(CC1CCCC1)NS2(=O)=O (stereo not given),-0.0354% [at 18.6 µM],–
OC(CCN1CCCCC1)(c1ccccc1)c1ccccc1,-0.0137% [at 46 µM],–
CCC(C)(C)C1CCC(=O)CC1,-0.0552%,–
Cc1ccc(S(=O)(=O)NC(=O)NC2CCCCCCC2)cc1,-0.0786% [at 46 µM],–
Cc1cccc(C(=O)O)c1[N+](=O)[O-],-0.008%,–
CO[Si](CCCCl)(OC)OC,-0.01%,–
CCN1CN(CC)CN(CC)C1,-0.0685%,–
CCCOC(=O)CCCCC(=O)OCCC,-0.0278%,–
C=CC(C)(O)CC/C=C(\C)CC (stereo not given),-0.112%,–
CCC(C)(CCC(C)C)C(=O)[O-].CCC(C)(CCC(C)C)C(=O)[O-].[Zn+2] (stereo not given),0.0162%,–
CC(C)=CC(C)(C)C,-0.0069%,–
CC(C)(C)NCCO,0.0382%,–
CCOC(=O)CC#N,0.111%,–
NC(Cc1c[nH]c2ccccc12)C(=O)O (stereo not given),0.536% [at 46 µM],–
CCOc1ccc(NC(=O)OC(C)C)cc1OCC,0.229%,–
Cn1c(=O)c2c(ncn2CC2OCCO2)n(C)c1=O,0.0678% [at 46 µM],–
CC(C)CCCCCCOC(=O)C1CCCCC1C(=O)OCCCCCCC(C)C (stereo not given),0.0214%,–
CCCOCCOCCOCCO,-0.0657%,–
